Measured values published in the supplement of paper PMC8728848.
This excerpt belongs to a sample that is enriched for the strongest signals.

Key:
Experiment in all cases: glycan array binding signal (z-score within array); higher = stronger binding
Settings in all cases: glycan notation: IUPAC condensed, linker removed
[1] = biological target: Fuc(a1-2)Gal(b1-3)GlcNAc(b1-2)Man(a1-3)[Fuc(a1-2)Gal(b1-3)GlcNAc(b1-2)Man(a1-6)]Man(b1-4)GlcNAc(b1-4)[Fuc(a1-6)]GlcNAc
Procedure, shortened: (§1)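 Glycan array data were curated from 3228 arrays in the Consortium for Functional Glycomics database and kept only where the protein sequence was available. Glycan names were converted to IUPAC-condensed notation, and columns mapping to the same glycan were averaged. The binding signal is a within-array Z-score, averaged across arrays of the same protein sequence at different concentrations or buffers and across linkers. Negative Z-scores can be read as non-binding.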

[2] = biological target: Fuc(a1-2)Gal(b1-3)GlcNAc(b1-3)[Gal(b1-4)GlcNAc(b1-6)]Gal(b1-4)Glc
Procedure, shortened: as §1

[3] = biological target: Fuc(a1-2)Gal(b1-3)[Fuc(a1-4)]GlcNAc
Procedure, shortened: as §1

[4] = biological target: Fuc(a1-2)Gal(b1-3)[Fuc(a1-4)]GlcNAc(b1-2)Man(a1-3)[Fuc(a1-2)Gal(b1-3)[Fuc(a1-4)]GlcNAc(b1-2)Man(a1-3)]Man(b1-4)GlcNAc(b1-4)GlcNAc
Procedure, shortened: as §1

[5] = biological target: Fuc(a1-2)Gal(b1-4)GlcNAc(b1-6)GalNAc
Procedure, shortened: as §1

[6] = biological target: Fuc(a1-2)Gal3S(b1-4)GlcNAc
Procedure, shortened: as §1

[7] = biological target: Fuc(a1-2)[Gal(a1-3)]Gal(b1-3)GalNAc(b1-3)Gal(a1-4)Gal(b1-4)Glc
Procedure, shortened: as §1

[8] = biological target: Fuc(a1-2)[Gal(a1-3)]Gal(b1-3)GlcNAc
Procedure, shortened: as §1

[9] = biological target: Fuc(a1-2)[Gal(a1-3)]Gal(b1-3)GlcNAc(b1-6)GalNAc
Procedure, shortened: as §1

[10] = biological target: Fuc(a1-2)[Gal(a1-3)]Gal(b1-4)[Fuc(a1-3)]GlcNAc(b1-3)GalNAc
Procedure, shortened: as §1

[11] = biological target: Fuc(a1-3)[Gal(b1-4)]GlcNAc(b1-2)Man(a1-3)[Fuc(a1-3)[Gal(b1-4)]GlcNAc(b1-2)Man(a1-6)]Man(b1-4)GlcNAc(b1-4)GlcNAc
Procedure, shortened: as §1

[12] = biological target: Fuc(a1-3)[Gal(b1-4)]GlcNAc(b1-3)Gal(b1-4)[Fuc(a1-3)]GlcNAc
Procedure, shortened: as §1

[13] = biological target: Fuc(a1-3)[Gal(b1-4)]GlcNAc(b1-6)GalNAc
Procedure, shortened: as §1

[14] = biological target: Fuc(a1-3)[Gal(b1-4)]GlcNAc6S
Procedure, shortened: as §1

[15] = biological target: Gal(a1-3)Gal(b1-3)GlcNAc(b1-6)GalNAc
Procedure, shortened: as §1

[16] = biological target: Gal(a1-3)Gal(b1-4)GlcNAc(b1-2)Man(a1-3)[Gal(a1-3)Gal(b1-4)GlcNAc(b1-2)Man(a1-6)]Man(b1-4)GlcNAc(b1-4)GlcNAc
Procedure, shortened: as §1

[17] = biological target: Gal(b1-3)GlcNAc(b1-2)Man(a1-3)[Gal(b1-3)GlcNAc(b1-2)Man(a1-6)]Man(b1-4)GlcNAc(b1-4)GlcNAc
Procedure, shortened: as §1

[18] = biological target: Gal(b1-3)GlcNAc(b1-2)Man(a1-3)[Gal(b1-3)GlcNAc(b1-2)Man(a1-6)]Man(b1-4)GlcNAc(b1-4)[Fuc(a1-6)]GlcNAc
Procedure, shortened: as §1

[19] = biological target: Gal(b1-3)GlcNAc(b1-3)Gal(b1-4)GlcNAc
Procedure, shortened: as §1

[20] = biological target: Gal(b1-3)GlcNAc(b1-3)Gal(b1-4)GlcNAc(b1-2)Man(a1-3)[Gal(b1-3)GlcNAc(b1-3)Gal(b1-4)GlcNAc(b1-2)Man(a1-6)]Man(b1-4)GlcNAc(b1-4)GlcNAc
Procedure, shortened: as §1

[21] = biological target: Gal(b1-3)GlcNAc(b1-6)Gal(b1-4)GlcNAc
Procedure, shortened: as §1

[22] = biological target: Gal(b1-3)GlcNAc(b1-6)[Gal(b1-3)]GalNAc
Procedure, shortened: as §1

[23] = biological target: Gal(b1-3)[Fuc(a1-4)]GlcNAc(b1-6)GalNAc
Procedure, shortened: as §1

[24] = biological target: Gal(b1-4)GlcNAc(b1-3)Gal(b1-3)GalNAc
Procedure, shortened: as §1

[25] = biological target: Gal(b1-4)GlcNAc(b1-3)Gal(b1-4)GlcNAc(b1-2)Man(a1-3)[Gal(b1-4)GlcNAc(b1-3)Gal(b1-4)GlcNAc(b1-2)Man(a1-6)]Man(b1-4)GlcNAc(b1-4)GlcNAc
Procedure, shortened: as §1

[26] = biological target: Gal(b1-4)GlcNAc(b1-3)Gal(b1-4)GlcNAc(b1-2)Man(a1-3)[Gal(b1-4)GlcNAc(b1-3)Gal(b1-4)GlcNAc(b1-2)Man(a1-6)]Man(b1-4)GlcNAc(b1-4)[Fuc(a1-6)]GlcNAc
Procedure, shortened: as §1

B1: PX9937B-bvu-524-33-524 (Bacteroides vulgatus) (protein)
chain: GTAYWKNPDQFTAFNTGLHALLREKSYNFFLLGEPRADIYGDNPIGGEASQGMERLPFNTINKENVGISNYGDMYKIINQINQMIAKTTETTILTEATQNYYLGEAYGMRAYLYFHLLRSWGDVVLYLDYTEGQNLDLSNITKGVSPATEVMEQIKKDIQASENAFGSDYSFKLGRHFWSAAATQMLKGEAYLWSGRQMNGGNSDYTIAKNAFENVKKADVGLVTSSFKDIFSFENKKNKEMIFTIHNGKDEYEMWGGYYRMRLIPAQDKMVKIYCDENGNSFVGTPDAQLNGLTQLQVRREFYFKGFRNNDTRWTTSLKAVYKKDAQGVVSYFGPITYKFQGTMLEGGSTRSFLDDFPIYRYADCLLQLAMAKVLLGEDPTEEINAVRERAYGSKYFNEHKAEIAYPNDNDPEFYTDNKWMKPDNAGALEAILKERLREFMFEGKRWYDIRLLGWDYVHQYSSAEQSRLLWPIDAGTLTNNSALKQTPGYE
B1 was tested, and the “glycan array binding signal (z-score)” value [1] was -0.232, the “glycan array binding signal (z-score)” value [2] was -0.284 and the “glycan array binding signal (z-score)” value [3] was -0.457. The “glycan array binding signal (z-score)” value [4] was -0.154, the “glycan array binding signal (z-score)” value [5] was -0.136 and the “glycan array binding signal (z-score)” value [6] was -0.476. The “glycan array binding signal (z-score)” value [7] was 0.046, the “glycan array binding signal (z-score)” value [8] was -0.275 and the “glycan array binding signal (z-score)” value [9] was -0.124. The “glycan array binding signal (z-score)” value [10] was -0.416, the “glycan array binding signal (z-score)” value [11] was 1.23 and the “glycan array binding signal (z-score)” value [12] was -0.277. The “glycan array binding signal (z-score)” value [13] was 2.69, the “glycan array binding signal (z-score)” value [14] was 0.219 and the “glycan array binding signal (z-score)” value [15] was 6.13. For the same binder, the “glycan array binding signal (z-score)” value [16] was 2.91, the “glycan array binding signal (z-score)” value [17] was -0.057 and the “glycan array binding signal (z-score)” value [18] was 0.088. For the same binder, the “glycan array binding signal (z-score)” value [19] was -0.228, the “glycan array binding signal (z-score)” value [20] was 12.8 and the “glycan array binding signal (z-score)” value [21] was -0.085. For the same binder, the “glycan array binding signal (z-score)” value [22] was 7.68, the “glycan array binding signal (z-score)” value [23] was -0.019 and the “glycan array binding signal (z-score)” value [24] was -0.08. The “glycan array binding signal (z-score)” value [25] was 2.05 and the “glycan array binding signal (z-score)” value [26] was 1.48.
